The values that follow come from PubChem BioAssay (Tox21).

Several values for one entry are separate records, joined by “and”; a condition that tells them apart may be missing. Equal entries are not always repeated. Results filed as inconclusive are left out. More than one record can exist for a structure, and the calls need not agree. Activity calls are given as the source filed them. Unless noted, calls come from the whole dose curve.

A short description of test [1]: Nuclear factor erythroid 2-related factor 2/antioxidant responsive element (Nrf2/ARE) small molecule agonists: qHTS cell viability counter screen in human keratinocytes (AID 1919968; active = well fitted curve in the direction sought with a large enough effect in the repeat runs; an effect the other way counts as inactive or inconclusive; note: nearly all actives have a fitted effect of over 55% in size; note: potency is the fitted concentration of half-maximal effect). A digest of the protocol:
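In human HaCaT keratinocytes stably expressing an ARE-driven luciferase, compound exposure lasted 23 h at 37 C under 5% CO2. Viable cells are quantified with a protease-based fluorogenic reagent (CellTiter-Fluor) read 1 h after addition.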
(Quantitative high-throughput screening tests each substance at several concentrations.)

Test [2] in a line: Nuclear factor erythroid 2-related factor 2/antioxidant responsive element (Nrf2/ARE) small molecule agonists: luciferase reporter gene qHTS assay in human keratinocytes (AID 1919969). Note: nearly all actives have a fitted effect of over 35% in size. Note: potency is the fitted concentration of half-maximal effect. For orientation: A reporter such as luciferase makes a cellular process visible.
Test [3] has as its target Gonadotropin-releasing hormone receptor (Homo sapiens) (UniProt P30968). Description: Human gonadotropin-releasing hormone receptor (GnRHR) small molecule agonists, calcium flux assay in GnRHR-HEK293 cells (AID 1920063). Note: nearly all actives have a fitted effect of over 35% in size. A digest of the protocol:
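Intracellular calcium rise is the read-out: engineered human GnRHR HEK293 cells, dye-loaded, are exposed to DMSO-dissolved compounds and fluorescence at Ex/Em 480/540 is tracked for 3 min.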
On the technique in general: A change in cytosolic calcium serves as a functional read-out for many receptors and channels.

Test [4] addresses KiSS-1 receptor (Homo sapiens) (UniProt Q969F8). Description: Human kisspeptin (KISS1R) small molecule agonists, calcium flux assay in KISS1R-HEK293 cells (AID 1920064; active = well fitted curve in the direction sought with a large enough effect in the repeat runs; an effect the other way counts as inactive or inconclusive). Summed up: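 Concentration-response testing used 15 concentrations in triplicate on human KISS1R-expressing HEK293 cells. Calcium-dependent fluorescence (Ex/Em 480/540) was followed kinetically for 3 min after compound transfer.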

A short description of test [5]: G protein-coupled receptor (GPCR) small molecule agonists, calcium flux assay: HEK293 wild type cell line counter screen (AID 1920065). A digest of the protocol: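 Fluorescence intensity signals activation. After overnight (18 h) culture and a 1 h calcium dye load at 37 C, compounds are added by pin tool and the plate read at 480/540 nm for 3 min in 1 s steps.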
Test [6] in a line: p53 small molecule agonists, cell-based qHTS assay with human liver microsomes: qHTS cell viability counter screen (AID 1963579). Note: nearly all actives have a fitted effect of over 45% in size. A digest of the protocol: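 p53RE-bla cells (4,000/well) were pre-incubated 5 h at 37 C, then given compounds in DMSO plus human liver microsomes (0.5 mg/mL final) and NADPH (0.5 mg/mL final) for 16 h at 37 C. Viability was read by CellTiter-Glo luminescence.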

A short description of test [7]: p53 small molecule agonists, cell-based qHTS assay with rat liver microsomes: qHTS cell viability counter screen (AID 1963580). Note: nearly all actives have a fitted effect of over 45% in size. A digest of the protocol: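 Cytotoxicity counter screen: intracellular ATP read by CellTiter-Glo luminescence in the p53 reporter wells. HCT-116 p53RE-bla cells were treated for 16 h at 37 C alongside rat liver microsomes and NADPH, each 0.5 mg/mL final.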

A short description of test [8]: p53 small molecule agonists, cell-based qHTS assay: qHTS cell viability counter screen (AID 1963581). Note: nearly all actives have a fitted effect of over 45% in size. Summed up: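 Luminescence from CellTiter-Glo, reflecting ATP content, serves as the cytotoxicity measure; it is taken after the 2 h reporter substrate step in HCT-116 p53RE-bla cells dosed for 16 h at 37 C.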
The target in test [9] is 5-hydroxytryptamine receptor 2A (Homo sapiens) (UniProt P28223). Description: 5-hydroxytryptamine receptor 2A (HTR2A) small molecule antagonists, cell-based qHTS assay (AID 1963586). Note: nearly all actives have a fitted effect of over 45% in size. A digest of the protocol: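 CHO cells stably expressing human HTR2A were plated for 18 h at 37 C, then loaded with calcium dye for 1 h. Compounds were preincubated 5 min at room temperature before DOI (4 nM solution) was added. Kinetic fluorescence was read for 3 min.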
Chain of 5-hydroxytryptamine receptor 2A (Homo sapiens) (P28223 whole entry, looked up): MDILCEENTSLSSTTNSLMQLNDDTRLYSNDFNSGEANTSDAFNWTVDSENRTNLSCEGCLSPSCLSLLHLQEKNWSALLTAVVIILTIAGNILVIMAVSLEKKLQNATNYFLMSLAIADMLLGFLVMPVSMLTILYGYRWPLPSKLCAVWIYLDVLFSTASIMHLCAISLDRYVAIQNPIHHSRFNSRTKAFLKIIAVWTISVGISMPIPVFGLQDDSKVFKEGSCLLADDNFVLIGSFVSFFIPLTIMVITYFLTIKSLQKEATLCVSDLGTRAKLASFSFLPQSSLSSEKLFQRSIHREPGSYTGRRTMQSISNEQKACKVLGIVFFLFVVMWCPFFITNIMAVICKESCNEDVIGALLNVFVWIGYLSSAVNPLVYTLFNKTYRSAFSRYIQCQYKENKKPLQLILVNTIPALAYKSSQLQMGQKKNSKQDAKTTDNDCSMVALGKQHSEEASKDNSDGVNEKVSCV

Test [10] shares this target. Description: 5-hydroxytryptamine receptor 2A (HTR2A) small molecule agonists, cell-based qHTS assay (AID 1963587). Note: nearly all actives have a fitted effect of over 30% in size. A digest of the protocol:
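Kinetic calcium-flux fluorescence (2 min, 1 sec intervals) after compound addition in agonist mode. HTR2A-CHO cells were cultured 18 h, then dye-loaded 1 h at 37 C.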

In test [11] the target is Muscarinic acetylcholine receptor M1 (Homo sapiens) (UniProt P11229). Kind of test: Cholinergic receptor muscarinic 1 (CHRM1) small molecule antagonists, cell-based qHTS assay (AID 1963588). Note: nearly all actives have a fitted effect of over 40% in size. Summed up:
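Compounds were tested at 15 concentrations in three independent runs. Dye-loaded CHRM1-CHO cells were exposed 5 min at room temperature before stimulation by acetylcholine added at 50nM. Intracellular calcium was read kinetically on FDSS for 3 min.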

Test [12] has the same target. Description: Cholinergic receptor muscarinic 1 (CHRM1) small molecule agonists, cell-based qHTS assay (AID 1963589). Note: nearly all actives have a fitted effect of over 35% in size. Summed up: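 Fluorescent calcium dye reports M1 activation in stably transfected CHO cells. Compounds, 15 concentrations, added after 1 h dye loading at 37 C; kinetic reading at 1 sec intervals.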
Test [13] can be described thus: cAMP Responsive Elements (CRE) small molecule agonists, cell-based qHTS assay (AID 1963590). Summed up:
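Compound exposure lasted 3 h at 37 C/5% CO2 in CRE-bla HEK 293T cells grown in assay medium with 10% dialyzed FBS and 25 mM HEPES. Reporter signal came from LiveBLAzer B/G FRET substrate, 2 h, room temperature.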

The nature of test [14]: cAMP Responsive Elements (CRE) small molecule antagonists, cell-based qHTS assay (AID 1963591; active = well fitted inhibition curve with a large enough effect in the signal ratio in the repeat runs, not every such curve was filed as active; the % refers to the signal ratio). A digest of the protocol: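 Stimulation used NKH477 at a final 0.25 uM for 3 h in compound-treated CRE-bla HEK293T cells, seeded 18 h beforehand. Reporter activity was measured with LiveBLAzer B/G FRET substrate after 2 h at room temperature.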
The target of test [15] is Beta-2 adrenergic receptor (Homo sapiens) (UniProt P07550). Description: Adrenergic beta2 receptor (ADRB2) small molecule antagonists, cell-based qHTS assay (AID 1963592). Note: series mostly up to about 92 µM; nearly all actives have a fitted effect of over 50% in size. Summed up:
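Assay format: CHO-ADRB2 cells, 18-20hr seeding at 37C/5% CO2, then compound plus 1nM isoproterenol agonist mix for 0.5hr RT. Homogeneous time-resolved fluorescence cAMP detection after 1hr, expressed as 665/615 nm ratio.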

The target in test [16] is D(2) dopamine receptor (Homo sapiens) (UniProt P14416). Kind of test: Dopamine D2 receptor (DRD2) small molecule agonists, cell-based qHTS assay (AID 1963594). Note: nearly all actives have a fitted effect of over 35% in size. Summed up:
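cAMP accumulation in DRD2-HEK293 cells measured by HTRF after 1 h detection; compounds added 10 min before NKH477 (200nM […]) forskolin-analogue stimulation, 30 min at room temperature, with Ro20-1724 present at 0.1 mM final.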

Test [17] shares this target. Description: Dopamine D2 receptor (DRD2) small molecule antagonists, cell-based qHTS assay (AID 1963595; active = well fitted inhibition curve with a large enough effect in the signal ratio in the repeat runs, with a control signal flat; the % refers to the signal ratio). A digest of the protocol:
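Cells were plated and grown for 24 h at 37 °C. Ro20-1724 (0.1 mM final) went in first, then compound for 10 min. NKH477 (200 nM) with quinpirole (12 nM) followed for 30 min at RT, then HTRF detection reagents for 1 h.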

Test [18] concerns the target Beta-2 adrenergic receptor (Homo sapiens) (UniProt P07550). Kind of test: Adrenergic beta2 receptor (ADRB2) small molecule agonists, cell-based qHTS assay (AID 1963593).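 Note: CHO cells stably overexpressing human ADRB2.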 A digest of the protocol:
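CHO cells stably over-expressing ADRB2 were plated overnight at 37C, then dosed with compounds plus a stimulation mix containing 100uM IBMX and 25uM Ro-20-1724 for 0.5hr at room temperature. cAMP was measured by HTRF competition, 1hr.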

Chain of D(2) dopamine receptor (Homo sapiens) (P14416 whole entry, looked up): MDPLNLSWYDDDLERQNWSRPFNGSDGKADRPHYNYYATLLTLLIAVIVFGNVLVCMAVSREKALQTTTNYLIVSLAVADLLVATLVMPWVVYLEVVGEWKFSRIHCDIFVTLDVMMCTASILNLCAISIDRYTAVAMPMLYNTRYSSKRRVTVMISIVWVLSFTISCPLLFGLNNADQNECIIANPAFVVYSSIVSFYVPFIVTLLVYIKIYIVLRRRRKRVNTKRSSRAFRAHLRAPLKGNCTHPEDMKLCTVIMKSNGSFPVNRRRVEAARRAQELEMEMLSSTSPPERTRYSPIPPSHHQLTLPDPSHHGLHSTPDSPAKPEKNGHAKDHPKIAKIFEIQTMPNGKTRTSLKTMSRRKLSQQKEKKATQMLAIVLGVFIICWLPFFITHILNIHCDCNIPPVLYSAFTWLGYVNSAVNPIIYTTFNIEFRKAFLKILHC
Chain of KiSS-1 receptor (Homo sapiens) (Q969F8 whole entry, looked up): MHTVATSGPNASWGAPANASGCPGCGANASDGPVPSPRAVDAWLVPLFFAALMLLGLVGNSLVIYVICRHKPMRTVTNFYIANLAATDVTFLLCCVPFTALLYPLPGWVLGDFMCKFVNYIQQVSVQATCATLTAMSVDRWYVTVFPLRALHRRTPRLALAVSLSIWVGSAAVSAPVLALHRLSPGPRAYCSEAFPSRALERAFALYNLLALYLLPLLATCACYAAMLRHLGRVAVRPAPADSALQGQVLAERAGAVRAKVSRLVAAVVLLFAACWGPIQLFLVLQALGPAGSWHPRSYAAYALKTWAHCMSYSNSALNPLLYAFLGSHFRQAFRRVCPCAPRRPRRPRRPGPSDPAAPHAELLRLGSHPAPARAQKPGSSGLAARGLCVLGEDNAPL
Chain of Gonadotropin-releasing hormone receptor (Homo sapiens) (P30968 whole entry, looked up): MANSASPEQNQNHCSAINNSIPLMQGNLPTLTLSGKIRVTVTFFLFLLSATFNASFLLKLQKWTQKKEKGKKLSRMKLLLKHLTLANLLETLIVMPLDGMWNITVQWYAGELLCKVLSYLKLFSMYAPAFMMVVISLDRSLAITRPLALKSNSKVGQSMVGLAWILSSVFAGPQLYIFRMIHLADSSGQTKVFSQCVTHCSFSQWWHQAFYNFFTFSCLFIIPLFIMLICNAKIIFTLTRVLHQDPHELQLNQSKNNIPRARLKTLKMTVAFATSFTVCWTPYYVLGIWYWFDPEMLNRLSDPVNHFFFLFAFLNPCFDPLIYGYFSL
Chain of Muscarinic acetylcholine receptor M1 (Homo sapiens) (P11229 whole entry, looked up): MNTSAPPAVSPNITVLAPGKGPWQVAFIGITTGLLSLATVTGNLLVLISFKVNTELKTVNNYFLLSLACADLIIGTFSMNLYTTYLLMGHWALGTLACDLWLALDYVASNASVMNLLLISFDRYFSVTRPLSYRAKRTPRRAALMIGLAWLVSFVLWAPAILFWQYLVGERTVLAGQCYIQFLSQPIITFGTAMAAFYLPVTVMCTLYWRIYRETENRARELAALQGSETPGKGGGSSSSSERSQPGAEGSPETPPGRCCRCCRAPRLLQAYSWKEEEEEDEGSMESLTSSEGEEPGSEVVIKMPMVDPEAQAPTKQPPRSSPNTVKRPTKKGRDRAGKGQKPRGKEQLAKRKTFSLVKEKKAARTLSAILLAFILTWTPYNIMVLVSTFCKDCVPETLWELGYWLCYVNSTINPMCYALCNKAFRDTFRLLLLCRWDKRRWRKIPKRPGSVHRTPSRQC
Chain of Beta-2 adrenergic receptor (Homo sapiens) (P07550 whole entry, looked up): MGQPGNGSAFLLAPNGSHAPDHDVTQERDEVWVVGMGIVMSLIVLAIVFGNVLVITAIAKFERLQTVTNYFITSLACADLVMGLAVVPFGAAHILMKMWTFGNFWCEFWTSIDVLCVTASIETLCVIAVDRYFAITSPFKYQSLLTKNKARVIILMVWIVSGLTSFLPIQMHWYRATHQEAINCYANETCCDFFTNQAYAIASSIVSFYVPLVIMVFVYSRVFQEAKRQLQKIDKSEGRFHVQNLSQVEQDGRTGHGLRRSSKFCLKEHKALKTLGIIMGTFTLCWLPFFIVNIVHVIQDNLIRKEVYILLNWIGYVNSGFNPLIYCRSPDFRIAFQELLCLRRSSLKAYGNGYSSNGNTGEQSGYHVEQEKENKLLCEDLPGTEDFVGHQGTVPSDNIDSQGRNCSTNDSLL

Regarding `OCC(CO)(CBr)CBr`, the Potency entry in test [1], in test [2], in test [3], in test [4], in test [5] and in test [6] was “inactive” each time. The Potency entry in test [7], in test [8], in [9], in [10], in [11] and in test [12] was “inactive” in each case. Besides, the Potency result in [13], in [14], in test [15], in test [16] and in test [17] was “inactive” in each case.

With `Nc1cccc(N)n1`, the Potency result in test [1], in test [2], in [3], in test [4], in [5] and in test [6] was “inactive” each time. The Potency entry in [7], in test [8], in test [9], in test [10], in test [12] and in test [13] was “inactive” throughout. For the same molecule, the Potency entry in [14], in test [16] and in test [17] was “inactive” each time.

In the case of `O=c1cc(-c2ccccc2)oc2ccccc12`, the Potency result in test [1] is “inactive and 13.6 µM (active)”; in test [2] it was 4.86 µM (active) and 2.16 µM (active). Besides, the Potency result in [3], in test [4], in [5], in test [6], in test [7] and in [8] was “inactive” in each case. The Potency result in test [9], in test [10], in test [11], in test [12], in test [14] and in test [15] was “inactive” in each case. Moreover, the Potency result in test [16] and in test [17] was “inactive” in each case.

On to `C=C[C@H]1CN2CC[C@H]1C[C@@H]2[C@@H](O)c1ccnc2ccc(OC)cc12`, for which the Potency result in [1], in test [2], in test [3], in [4], in test [5] and in test [6] was “inactive” each time. For the same molecule, the Potency entry in test [7], in [8], in test [9], in test [11], in [12] and in test [13] was “inactive” each time. Besides, the Potency entry in test [15], in [18], in test [16] and in test [17] was “inactive” each time.

As to `COc1ccc(N)c(C)c1`, the Potency entry in test [1], in test [2], in [3], in test [4], in [5] and in test [6] was “inactive” throughout. Moreover, the Potency result in [7], in [8], in test [9], in [10], in test [11] and in [12] was “inactive” throughout. The Potency result in [13], in test [14], in test [15], in test [18], in test [16] and in test [17] was “inactive” each time.

As for `COC(=O)/C=C/c1ccccc1`, the Potency result in test [1], in test [2], in [3], in test [4], in test [5] and in test [6] was “inactive” each time. Further, the Potency entry in test [7], in [8], in test [9], in [10], in [11] and in test [12] was “inactive” each time. In addition, the Potency entry in test [14], in [15], in test [18], in test [16] and in test [17] was “inactive” in each case.

On to `Cc1cccc(C)c1[N+](=O)[O-]`, for which the Potency result in test [1], in [2], in test [3], in [4], in [5] and in test [6] was “inactive” throughout. The Potency entry in test [7], in test [8], in test [9], in [11], in test [12] and in test [13] was “inactive” in each case. The Potency entry in test [14], in test [15], in test [18], in [16] and in test [17] was “inactive” throughout.
